This is a sample that favours compounds with a hit; in the whole collection about 3% have one here.
ClpP mod = qHTS Assay for Activators of ClpP; ATP-dependent Clp protease proteolytic subunit (Bacillus subtilis (strain 168)), P80244; AID 651965, 2013; 1.9% of 340,000 active; Potency, µM (highest dose often 57.5 µM), inactives show top-dose activity change, negative = active; purified B. subtilis ClpP, FRET peptide cleavage, 20 min; active = well fitted falling curve with a large enough effect; inconclusive = small, poorly fitted or top-dose-only effect; inactive = no such curve, though single readings can be large or run the other way; also: potency is read from the fitted curve at half-maximal effect; the source files actives as falling curves though it sought activators and does not explain the sign; nearly all actives have a fitted effect of over 65% in size
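FRET quenching reversal measured ClpP activation: 10 microg/mL B. subtilis ClpP at pH 8 with the FRET-FV decapeptide, read at 430 nm after 320 nm excitation. The 20-min minus 0-min signal was scaled between DMSO/no-enzyme wells and ADEP (5.8 microM final).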
12-LOX inh = Primary qHTS assay for inhibitors of human arachidonate 12S-lipoxygenase (ALOX12): Round 2. AID 1671190, 2021. Polyunsaturated fatty acid lipoxygenase ALOX12 (Homo sapiens), P18054. Potency, µM (titrated, usually from 108 µM), without a hit: at the highest dose activity change, negative = inhibition, most hits filed as inhibitors. purified 12hLO, xylenol orange hydroperoxide absorbance. 1.1% of 580,000 active; active = well fitted inhibition curve with a large enough effect; inconclusive = small, poorly fitted or top-dose-only effect, or another doubt; inactive = no such curve, though single readings can be large or run the other way; also: potency is read from the fitted curve at half-maximal effect; % is scaled to controls: 0 for no effect and ±100 for the full control effect
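Hydroperoxide product was detected by ferrous iron/xylenol orange as the 573 to 405 nm absorbance ratio. Arachidonic acid at 40 uM (final) was turned over for 30 min at room temperature by 150 nM human 12hLO, pH 7.0 Hepes buffer, after 15 min compound preincubation.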
BCR signal inh = qHTS Assay to Find Inhibitors of Chronic Active B-Cell Receptor Signaling; ABC-DLBCL IkBa-CBG/CBR reporter, luminescence ratio, 4 h; Potency, µM (doses to about 46.1 µM), without a hit: at the highest dose activity change, negative = inhibition, most hits filed as inhibitors; 0.05% of 340,000 active; active = well fitted inhibition curve with a large enough effect in the signal ratio, with a control signal flat, not every such curve was filed as active; inconclusive = small, poorly fitted or top-dose-only effect, or effect the other way, or a change in a side signal; the % refers to the signal ratio;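 also: potency is read from the fitted curve at half-maximal effect; plate controls were basal doxycycline-induced cells for no effect and cells given 10 µM MG132 for full effect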
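TMD8 ABC-DLBCL cells carrying doxycycline-inducible green luciferase fused to IkappaBalpha plus unfused red luciferase were exposed to compounds (up to 46 uM) for 4 hrs at 37C. Activity came from the overlap-corrected green/red luminescence ratio.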
KCNH2 WT inh = qHTS for Inhibitors of KCHN2 3.1: Wildtype qHTS. U2OS, BacMam KCNH2, thallium flux FluxOr; hits give low values. activity change, % at 1.84 µM. 0.37% of 340,000 active;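 active = maximum activity change below -70%; inconclusive = maximum activity change between -70% and -50%; inactive = maximum activity change above -50%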; also: % is scaled to controls: 0 for no effect and ±100 for the full control effect
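U2OS cells were transduced with wild-type KCNH2 virus (2.03 x 10^8 / mL) for 4 h at room temperature, then cultured overnight at 37 C. Thallium flux was read with FluxOr dye. Rate constants were normalized to DMSO controls.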
KCNH2 3.1 block = qHTS for Inhibitors of KCHN2 3.1: Mutant qHTS | activity change, % (tested at about 1.8 µM) | U2OS KCNH2 3.1, thallium flux FluxOr; hits give low values | 0.95% of 340,000 active | AID 720553, 2013 | Potassium voltage-gated channel subfamily H member 2, brain isoform KCNH2 3.1 (human);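 active = maximum activity change below -70%; inconclusive = maximum activity change from -70% to -50%; inactive = maximum activity change above -50%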;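 also: thallium influx rate constant from kinetic fluorescence after stimulation buffer; % is scaled to controls: 0 for no effect and ±100 for the full control effect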
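Thallium flux read-out: FluxOr dye with Red40 quencher in HBSS/HEPES, 45 min at RT. Rate constants from kinetic reads were normalized to positive and negative DMSO controls. Cells: U2OS virally expressing the 3.1 isoform.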
LDHA block = qHTS assay for inhibitors of human lactate dehydrogenase | purified LDHA, NADH/diaphorase-resazurin fluorescence; hits give low values | activity change, % (values are at about 110 or 230 µM) | 0.15% of 480,000 active | AID 1347041, 2019; in the data active = activity change below about -30%; inconclusive = mostly about -25% to -30%;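 also: plate controls were DMSO wells for no effect and wells without enzyme for full effect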
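LDH5 2 nM; NADH 0.06 mM, pyruvate 0.2 mM; 200 mM Tris pH 7.4, EDTA, Tween-20; 5 min RT. Detection: diaphorase 0.133 mg/mL + resazurin 37 µM, fluorescence ex540/em590 at 0 and 20 min; normalized to enzyme-free and DMSO wells.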
Starred values were filed as active, the others as inactive; ? = inconclusive; · = no result shown; [ ] = remark or other dose.

SMILES	ClpP mod	12-LOX inh	BCR signal inh	KCNH2 WT inh	KCNH2 3.1 block	LDHA block
COCCn1c(SCC(=O)NCc2ccc3c(c2)OCO3)nnc1-c1c[nH]c2ccccc12	0%	-55%	-8%	-149*	-215*	-1
O=C(Cn1[nH]c(=O)c2ccccc2c1=O)NNC(=O)c1ccccc1	-6%	4%	-3%	-270*	18	0
CCN(Cc1ccc(OC)c(COC)c1)CC1CCCN(CCc2cccc(F)c2)C1 (centres undefined)	0%	-5%	?	50	-72*	2
CN(C)C(=O)c1cc2cccnn2n1	·	66%[176 µM]	·	·	·	·
COc1cc(OC)cc(-c2nc3cc(C)ccc3o2)c1	25µM*	-4%	?	-9	-2	-4
Cc1nc(C)c(CC(=O)Nc2nnc(C3CC3)s2)c(=O)[nH]1	·	-10%	·	·	·	0
COC(=O)N1CCN(c2ccc(OC)cc2)CC1	-5%	14%	4%	6	-1	4
O=C(O)CCCc1c(-c2ccccn2)[nH]c2ccc(Cl)cc12	·	?	·	·	·	4
O=C(CCCN1C(=O)c2cccc3cccc(c23)C1=O)OCC(=O)N1CCCCC1	4%	2%	·	4	10	-1
Cc1nn(Cc2ccccc2)c2ncccc12	-6%	45µM*	-7%	7	-13	-1
CC(C)(C)c1ccc(O)c(N=Cc2cc3c(cc2[N+](=O)[O-])OCO3)c1	·	35µM*	-6%	-5	9	13
COc1ccc(N2CCN(c3cc(C)c4ccc(O)cc4n3)CC2)cc1	-9%	?	-12%	36	-26	1
CSc1cccc(NC(=O)Cn2c3ncccc3c(=O)n2-c2ccc(C)cc2)c1	25µM*	-3%	·	·	·	2
Cc1[nH]c2ccccc2c1C(=O)N1CCN(S(=O)(=O)c2ccc(F)cc2F)CC1	·	?	·	·	·	-2
O=[S+]([O-])(c1cccs1)N1CC(N2CCc3ccccc32)C1	·	-3%[6.33 µM]	·	·	·	·
Cc1cc(CNC(=O)C2CCCN2C(=O)OC(C)(C)C)ccc1F (centres undefined)	·	0%	·	·	·	-3
Cc1cccc(NC(=O)c2cc3c(=O)n4ccccc4nc3n(CC(C)C)c2=N)c1	0%	-2%	4%	-118*	-98*	-14
O=S(=O)(NC1CCN(S(=O)(=O)c2cc(C(F)(F)F)ccc2Cl)CC1)c1cccs1	·	-42%	·	·	·	-3
COc1cccc(-c2sc3ccccc3c2-c2ccc(OCCN3CCCCC3)cc2)c1	?	·	-6%	6	-76*	-3
Cc1nc(-c2cnccn2)n(CC(=O)Nc2ccc3c(c2)OCCO3)c(=O)c1C	·	40%	·	·	·	·
CCn1c(COc2cc(C)cc(C)c2)nnc1SCC(=O)NC1CCCC1	·	-7%	·	·	·	-4
O=C(NCCSCc1cccs1)C1CCCC1	·	7%	·	·	·	-1
O=C(/C=C/C1=Cc2ccccc2OC1)c1cccc(O)c1	·	?	·	·	·	2
CN(CC(=O)NC1(C#N)CCCCC1)Cc1ccc(C(F)(F)F)cc1	·	28µM*	·	·	·	4
CCn1c(/C=N/n2cnnc2)nc2ccccc21	28µM*	13%	0%	-2	3	-15
SMILES	ClpP mod	12-LOX inh	BCR signal inh	KCNH2 WT inh	KCNH2 3.1 block	LDHA block
N#Cc1c(N)n(CCCN2CCOCC2)c2nc3ccccc3nc12	4.5µM*	-12%[57.4 µM]	6%	12	11	2
COc1cc2c(OC)cccc2cc1C(=O)O	16µM*	-16%	-7%	-1	7	9
O=C(CC1CNCCO1)NCc1nc(-c2cccc(F)c2)c(-c2ccccn2)[nH]1 (centres undefined)	·	125%	·	·	·	·
O=C(CN1CCCC1)Nc1ccc(OC(F)(F)F)cc1	1%	?	-3%	17	6	-15
CCOc1cc(C2N=C(N)Nc3nc4ccccc4n32)cc(Cl)c1O (centres undefined)	·	?	·	·	·	0
O=C(CN1CCCC1)Nc1ccc(S(=O)(=O)N2CCCCC2)cc1	0%	-7%	2%	-1	11	2
Cc1cc2nc(SCC(=O)Nc3ccccc3C(=O)O)[nH]c2cc1C	·	-21%	?	6	-138*	-4
Cc1nc(-c2ccc(S(=O)(=O)Nc3ccccc3)cc2)co1	·	-6%	·	·	·	3
Cc1ccc(NC(=O)C2CCN(c3cnc4ccccc4n3)CC2)cc1F	·	?	·	·	·	-1
O=[N+]([O-])c1cc(C(F)(F)F)ccc1NCCNC(=S)Nc1ccc(Cl)cc1	0%	40µM*	?	-2	10	0
CCN(c1cccc(C)c1)S(=O)(=O)c1ccc2[nH]c(=O)c(=O)[nH]c2c1	22µM*	1%	1%	5	1	0
CN(C)CCSc1nc(-c2ccccc2)nc2c1CCCC2	16µM*	-18%	-9%	7	-8	-5
CCc1ccc(CNC(=O)c2ccc(NC(=O)N3CCSc4ncccc43)cc2)cc1	32µM*	-22%	·	·	·	-10
CCOc1ccc(NC(=O)CC2C(=O)NCCN2C(=O)c2ccc(Cl)cc2)cc1 (centres undefined)	·	3%	7%	-2	-29	-4
COc1ccc(Cl)cc1NS(=O)(=O)c1cc(-c2n[nH]c(=O)c3c2CCCC3)ccc1C	·	?	·	·	·	-2
O=C(C[C@@H]1O[C@H](CNS(=O)(=O)c2ccccc2)[C@@H](O)[C@H]1O)N1CCN(c2ccccc2)CC1	·	6%	·	·	·	·
Cc1noc2ncnc(Oc3ccccc3)c12	25µM*	0%	-3%	-10	-3	-3
CCN(C(=O)CSc1nc2nc(C)cc(C)n2n1)C1CCS(=O)(=O)C1 (centres undefined)	16µM*	1%	-9%	9	2	-9
Cc1ccc2[nH]c3c(c2c1)CN(C(=O)CN1CCN(c2cccc(C)c2C)CC1)CC3	-1%	40µM*	2%	1	-13	19
Cc1ccc(/C=C/c2nnc(-c3cccc(C)c3)o2)cc1	32µM*	6%[57.4 µM]	6%	13	0	-4
CC(=O)Nc1ccc(S(=O)(=O)NC(CC(=O)NCCc2ccccc2)C(C)C)cc1 (centres undefined)	0%	2%	8%	-26	-7	-6
c1ccc2sc(-c3cc(NCCN4CCOCC4)nc4ccccc34)nc2c1	·	?	·	·	·	14

Compound activity from PubChem.
